Targets with a hit are over-represented here; the source holds about 8,800 in all. About 0.5% of all pairs of compound and target were hits. Values without a mark were called inactive.
Key:
Assay in all cases: log2 fold change, soluble protein after heating vs DMSO (PISA); higher = thermal stabilisation; K562 lysate, 10 uM; active = over 0.2 and 3.5 SD of the protein, either way, in both replicates (recomputed)
ibrutinib = compound: C=CC(=O)N1CCC[C@@H](n2nc(-c3ccc(Oc4ccccc4)cc3)c3c(N)ncnc32)C1 [ibrutinib]
Procedure, shortened: (§1)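 Dounce homogenisation of K562 pellets in PBS pH 7.4 with 1 mM MgCl2 produced a crude extract, used at 1 mg/mL protein. Exposure to 10 μM compound lasted 30 min, and aliquots were then heated for 3 min across 48°C-58°C, pooled and brought to 0.5% NP-40 at 4°C. The supernatant after 21,000xg for 90 min was quantified by TMTpro 16plex LC-MS/MS with channel sums equalised. Duplicate values are given as log-two fold change in thermal stability relative to solvent controls.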

[1] = compound: CC(=O)c1cnc2ccc(-c3cc(Cl)c(O)c(Cl)c3)nc2c1N[C@H]1CC[C@H](CN(C)C)CC1
Procedure, shortened: as §1

ralimetinib = compound: CC(C)(C)Cn1c(N)nc2ccc(-c3[nH]c(C(C)(C)C)nc3-c3ccc(F)cc3)nc21 [ralimetinib]
Procedure, shortened: as §1

[2] = compound: CC(C)(O)CC(=O)NCCn1ccc2ncnc(Nc3ccc(Oc4cccc(C(F)(F)F)c4)c(Cl)c3)c21
Procedure, shortened: as §1

[3] = compound: CC(C)C1=C2N=C(C=C(N2N=C1)NCC3=CC=CC=C3)NCCCCCCN
Procedure, shortened: as §1

[4] = compound: CC1=C(C(CC(=O)N1)C2=CC=C(C=C2)C(F)(F)F)C(=O)NC3=C(C=C4C(=C3)C=NN4)F
Procedure, shortened: as §1

[5] = compound: CC1=C(C2=C(C=C1)C(=O)C3=CC=CC=C3N2CCCN)C
Procedure, shortened: as §1

[6] = compound: CC1=C(C=C(C=C1)NC(=O)C2=CC(=CC=C2)C(C)(C)C#N)NC3=CC4=C(C=C3)N=CN(C4=O)C
Procedure, shortened: as §1

[7] = compound: CC1=C(C=C(C=C1)NC(=O)C2=CC(=CC=C2)N(C)C)NC(=O)C3=CC=C(C=C3)O
Procedure, shortened: as §1

[8] = compound: CC1=CC=C(C=C1)SC2=C3C=C(SC3=CN=C2)C(=O)N
Procedure, shortened: as §1

Sequence of UniProt P49918 (P49918 whole entry, looked up): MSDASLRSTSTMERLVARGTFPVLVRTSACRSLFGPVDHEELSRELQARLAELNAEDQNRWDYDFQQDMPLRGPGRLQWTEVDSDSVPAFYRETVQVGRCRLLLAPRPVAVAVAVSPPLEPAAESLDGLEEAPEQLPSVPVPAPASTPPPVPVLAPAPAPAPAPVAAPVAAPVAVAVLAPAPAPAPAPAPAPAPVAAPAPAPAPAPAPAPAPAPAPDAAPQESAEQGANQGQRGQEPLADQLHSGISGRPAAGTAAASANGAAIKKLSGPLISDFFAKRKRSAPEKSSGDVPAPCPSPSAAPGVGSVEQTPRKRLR
Sequence of UniProt P20248 (P20248 whole entry, looked up): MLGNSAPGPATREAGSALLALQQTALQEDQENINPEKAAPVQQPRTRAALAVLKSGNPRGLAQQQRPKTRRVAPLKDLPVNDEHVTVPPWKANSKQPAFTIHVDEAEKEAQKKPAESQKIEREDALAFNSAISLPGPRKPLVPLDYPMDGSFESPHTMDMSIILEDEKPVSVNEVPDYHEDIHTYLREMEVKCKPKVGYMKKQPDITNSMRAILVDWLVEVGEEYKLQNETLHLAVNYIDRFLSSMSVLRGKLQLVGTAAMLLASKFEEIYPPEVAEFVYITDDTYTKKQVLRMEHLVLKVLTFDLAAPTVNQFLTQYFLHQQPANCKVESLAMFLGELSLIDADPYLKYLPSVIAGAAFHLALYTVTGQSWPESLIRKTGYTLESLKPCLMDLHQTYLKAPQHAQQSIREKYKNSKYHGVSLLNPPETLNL
Sequence of UniProt O14981 (O14981 whole entry, looked up): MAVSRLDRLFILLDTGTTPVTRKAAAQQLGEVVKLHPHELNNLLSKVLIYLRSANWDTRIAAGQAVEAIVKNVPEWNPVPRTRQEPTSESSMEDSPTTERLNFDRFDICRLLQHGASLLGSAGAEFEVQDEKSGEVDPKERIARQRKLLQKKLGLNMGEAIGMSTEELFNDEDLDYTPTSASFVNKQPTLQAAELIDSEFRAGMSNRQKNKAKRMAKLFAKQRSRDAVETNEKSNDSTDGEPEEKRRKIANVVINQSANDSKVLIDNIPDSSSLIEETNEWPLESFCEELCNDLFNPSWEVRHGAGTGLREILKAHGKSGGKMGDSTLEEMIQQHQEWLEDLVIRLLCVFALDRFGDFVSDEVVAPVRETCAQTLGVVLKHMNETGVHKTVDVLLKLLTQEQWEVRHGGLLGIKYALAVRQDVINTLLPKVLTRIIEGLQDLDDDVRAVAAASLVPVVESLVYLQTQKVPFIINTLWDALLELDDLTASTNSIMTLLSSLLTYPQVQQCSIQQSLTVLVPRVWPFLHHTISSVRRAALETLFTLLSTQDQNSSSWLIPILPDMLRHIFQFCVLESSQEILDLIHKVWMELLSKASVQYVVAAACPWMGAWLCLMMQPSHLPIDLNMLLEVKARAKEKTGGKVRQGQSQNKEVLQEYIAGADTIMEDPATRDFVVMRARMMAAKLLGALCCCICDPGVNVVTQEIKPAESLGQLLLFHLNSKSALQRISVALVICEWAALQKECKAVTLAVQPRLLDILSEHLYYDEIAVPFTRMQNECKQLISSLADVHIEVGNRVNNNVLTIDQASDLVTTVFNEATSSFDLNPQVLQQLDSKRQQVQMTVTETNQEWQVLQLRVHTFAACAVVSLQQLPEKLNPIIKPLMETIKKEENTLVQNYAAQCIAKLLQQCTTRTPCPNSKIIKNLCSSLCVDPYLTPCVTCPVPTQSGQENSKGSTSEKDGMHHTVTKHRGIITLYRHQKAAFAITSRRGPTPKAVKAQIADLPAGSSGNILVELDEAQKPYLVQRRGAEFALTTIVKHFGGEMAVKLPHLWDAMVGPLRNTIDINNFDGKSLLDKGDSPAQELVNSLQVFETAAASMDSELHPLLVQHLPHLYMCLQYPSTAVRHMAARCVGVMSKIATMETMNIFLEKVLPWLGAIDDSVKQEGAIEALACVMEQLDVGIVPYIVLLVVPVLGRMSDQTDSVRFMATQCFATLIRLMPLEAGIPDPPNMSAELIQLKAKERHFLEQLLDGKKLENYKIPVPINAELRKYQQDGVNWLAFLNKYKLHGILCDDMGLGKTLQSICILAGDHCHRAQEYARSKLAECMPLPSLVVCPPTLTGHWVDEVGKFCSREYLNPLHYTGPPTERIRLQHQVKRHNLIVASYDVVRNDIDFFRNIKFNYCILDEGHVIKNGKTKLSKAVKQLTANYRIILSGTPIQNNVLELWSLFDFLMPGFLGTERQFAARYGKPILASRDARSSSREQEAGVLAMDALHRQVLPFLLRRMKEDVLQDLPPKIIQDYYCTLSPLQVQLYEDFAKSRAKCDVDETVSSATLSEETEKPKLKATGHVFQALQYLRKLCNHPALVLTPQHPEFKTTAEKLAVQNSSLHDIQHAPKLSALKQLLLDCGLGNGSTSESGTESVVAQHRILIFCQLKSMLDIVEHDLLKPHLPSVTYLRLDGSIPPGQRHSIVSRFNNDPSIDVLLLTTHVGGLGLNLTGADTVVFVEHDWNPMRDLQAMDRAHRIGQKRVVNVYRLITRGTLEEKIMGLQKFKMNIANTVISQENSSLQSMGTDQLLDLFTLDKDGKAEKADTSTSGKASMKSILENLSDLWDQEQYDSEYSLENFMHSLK
Sequence of UniProt Q9NSG2 (Q9NSG2 whole entry, looked up): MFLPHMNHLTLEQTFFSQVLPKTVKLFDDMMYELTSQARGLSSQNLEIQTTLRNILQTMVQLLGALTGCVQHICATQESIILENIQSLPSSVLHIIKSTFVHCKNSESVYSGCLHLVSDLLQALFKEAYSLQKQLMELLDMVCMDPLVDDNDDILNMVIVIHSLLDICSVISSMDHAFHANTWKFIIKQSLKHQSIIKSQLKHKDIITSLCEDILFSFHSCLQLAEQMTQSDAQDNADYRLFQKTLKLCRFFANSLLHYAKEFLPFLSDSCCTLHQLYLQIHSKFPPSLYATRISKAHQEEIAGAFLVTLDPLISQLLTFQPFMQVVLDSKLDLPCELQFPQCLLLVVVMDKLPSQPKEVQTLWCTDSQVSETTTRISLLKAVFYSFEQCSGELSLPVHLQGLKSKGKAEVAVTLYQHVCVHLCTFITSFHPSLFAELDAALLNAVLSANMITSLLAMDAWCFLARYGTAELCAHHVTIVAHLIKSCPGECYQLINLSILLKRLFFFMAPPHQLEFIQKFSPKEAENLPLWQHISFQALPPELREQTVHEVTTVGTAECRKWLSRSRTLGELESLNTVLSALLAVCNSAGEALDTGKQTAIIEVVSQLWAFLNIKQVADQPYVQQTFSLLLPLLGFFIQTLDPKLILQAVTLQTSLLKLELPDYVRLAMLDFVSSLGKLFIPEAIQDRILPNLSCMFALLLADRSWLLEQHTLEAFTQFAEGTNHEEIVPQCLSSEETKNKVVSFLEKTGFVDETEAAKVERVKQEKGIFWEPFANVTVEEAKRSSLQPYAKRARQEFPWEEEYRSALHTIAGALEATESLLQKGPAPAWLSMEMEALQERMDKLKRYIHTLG
Sequence of UniProt O75081 (O75081 whole entry, looked up): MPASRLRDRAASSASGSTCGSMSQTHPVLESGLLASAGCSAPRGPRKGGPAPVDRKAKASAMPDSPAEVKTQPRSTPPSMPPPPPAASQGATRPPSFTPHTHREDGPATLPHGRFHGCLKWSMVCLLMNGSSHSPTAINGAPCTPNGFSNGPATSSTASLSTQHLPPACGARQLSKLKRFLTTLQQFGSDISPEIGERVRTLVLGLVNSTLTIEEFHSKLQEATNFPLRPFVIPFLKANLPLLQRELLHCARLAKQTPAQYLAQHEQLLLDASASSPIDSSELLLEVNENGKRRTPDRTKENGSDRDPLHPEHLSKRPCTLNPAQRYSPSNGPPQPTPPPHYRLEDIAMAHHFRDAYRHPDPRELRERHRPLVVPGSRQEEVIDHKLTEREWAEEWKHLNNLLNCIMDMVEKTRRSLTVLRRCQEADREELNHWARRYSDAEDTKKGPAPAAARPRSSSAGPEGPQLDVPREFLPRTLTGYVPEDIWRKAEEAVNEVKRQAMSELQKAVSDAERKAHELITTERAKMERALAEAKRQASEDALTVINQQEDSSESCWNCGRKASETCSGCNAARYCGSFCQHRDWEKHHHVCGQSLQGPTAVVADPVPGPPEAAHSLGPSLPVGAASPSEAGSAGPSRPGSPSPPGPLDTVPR
Sequence of UniProt O95352 (O95352 whole entry, looked up): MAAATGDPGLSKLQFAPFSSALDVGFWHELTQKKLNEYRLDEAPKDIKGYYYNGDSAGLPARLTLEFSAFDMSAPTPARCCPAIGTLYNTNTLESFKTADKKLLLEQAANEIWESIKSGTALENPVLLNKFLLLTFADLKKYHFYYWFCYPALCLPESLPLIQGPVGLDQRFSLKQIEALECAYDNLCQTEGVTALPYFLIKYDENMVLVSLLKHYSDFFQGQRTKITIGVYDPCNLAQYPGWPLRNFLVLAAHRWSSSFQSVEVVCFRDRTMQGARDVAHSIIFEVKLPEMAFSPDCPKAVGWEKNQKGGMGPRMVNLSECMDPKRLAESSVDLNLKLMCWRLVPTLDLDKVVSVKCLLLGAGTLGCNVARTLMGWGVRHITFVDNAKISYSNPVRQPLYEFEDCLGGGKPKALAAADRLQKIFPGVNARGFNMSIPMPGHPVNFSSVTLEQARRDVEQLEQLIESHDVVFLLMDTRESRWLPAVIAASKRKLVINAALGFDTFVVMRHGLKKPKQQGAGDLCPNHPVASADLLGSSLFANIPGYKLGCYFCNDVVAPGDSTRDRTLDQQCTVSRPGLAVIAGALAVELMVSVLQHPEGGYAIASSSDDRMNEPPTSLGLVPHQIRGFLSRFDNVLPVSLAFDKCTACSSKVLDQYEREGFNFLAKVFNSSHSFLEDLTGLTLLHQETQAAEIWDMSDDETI
Sequence of UniProt P83916 (P83916 whole entry, looked up): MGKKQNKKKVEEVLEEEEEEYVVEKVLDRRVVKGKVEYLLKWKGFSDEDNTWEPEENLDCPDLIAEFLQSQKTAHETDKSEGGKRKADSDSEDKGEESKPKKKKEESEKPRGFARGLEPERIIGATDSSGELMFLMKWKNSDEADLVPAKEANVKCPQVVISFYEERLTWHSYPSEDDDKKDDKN

Target	log2 fold change (ibrutinib)	log2 fold change [1]	log2 fold change (ralimetinib)	log2 fold change [2]	log2 fold change [3]	log2 fold change [4]	log2 fold change [5]	log2 fold change [6]	log2 fold change [7]	log2 fold change [8]
CBFA2T3 (UniProt O75081)	0.005	0.016	0.019	-0.005	-0.013	-0.001	0.003	-0.016	0.022	-0.005
ATG4B (UniProt Q9Y4P1)	0.037	0.021	0.016	-0.028	-0.019	-0.014	0.033	0.005	0.046	0.013
BCKDK (UniProt O14874)	0.048	0.049	0.137	-0.017	-0.001	-0.048	0.004	-0.088	0.067	0.059
BCKDHB (UniProt P21953)	-0.102	0.025	0.003	-0.01	-0.037	0.016	-0.022	-0.078	0.071	0.024
CDK8 (UniProt P49336)	0.006	0.097	-0.041	-0.011	-0.073	-0.058	0.095	0.088	0.016	0.16
CCNA2 (UniProt P20248)	0.005	0.16	-0.003	-0.013	0.022	0.003	0.008	0.047	0.007	-0.029
BTAF1 (UniProt O14981)	-0.016	-0.003	0.01	-0.008	0.003	0.018	0.023	0	0.025	-0.012
C1orf112 (UniProt Q9NSG2)	0.014	0.038	0.022	-0.061	0.017	0.067	-0.085	-0.029	0.036	0.091
CCNC (UniProt P24863)	-0.04	0.087	0.026	0.011	0.02	-0.05	0.034	0.061	0.016	0.184
ATP2B4 (UniProt P23634)	0.06	-0.026	-0.056	-0.029	-0.018	0.033	-0.034	0.089	0.051	-0.003
CDKN1C (UniProt P49918)	0.002	-0.001	0.055	-0.045	0.077	0.017	0.006	-0.032	0.023	0.005
CDC16 (UniProt Q13042)	0.02	0.019	0.025	-0.022	0.012	-0.006	0.04	-0.029	-0.005	0.025
C3 (UniProt P01024)	-0.047	-0.011	-0.077	-0.032	0.865	0.243	-0.004	0.01	0.026	0.001
BAG4 (UniProt O95429)	0.082	0.005	-0.009	0.02	-0.035	-0.014	0	-0.375 (active)	-0.021	-0.017
ATG7 (UniProt O95352)	0.014	-0.008	0.026	-0.016	-0.022	0.021	0.002	-0.001	0.011	0.027
CAMKK1 isoform 2 (UniProt Q8N5S9)	0.027	0.189	0.063	-0.153	-0.059	-0.008	-0.055	0.014	0.004	0.138
ATP6V0A2 (UniProt Q9Y487)	0.016	-0.017	0	-0.073	-0.077	0.007	-0.014	0.041	-0.032	0.012
CDK13 (UniProt Q14004)	-0.038	0.271 (active)	0.031	0.141	-0.056	-0.039	0.041	-0.104	-0.028	-0.022
ATAD3B (UniProt Q5T9A4)	-0.054	0.018	-0.027	-0.069	-0.012	-0.026	-0.028	-0.03	0.045	0.015
CASC4 (UniProt Q6P4E1)	0.001	-0.032	-0.029	-0.008	-0.012	-0.055	0.057	-0.016	0.029	-0.036
ATP9B (UniProt O43861)	-0.156	0.08	-0.044	-0.053	-0.021	0.225	0.049	0	0.079	-0.054
BCR (UniProt P11274)	-0.026	0.037	0.025	-0.025	0.014	-0.001	-0.032	0.025	0	0.017
CAMK2G isoform 8 (UniProt Q13555)	0.036	0.173	-0.022	0.009	-0.001	-0.019	0.073	-0.03	0.05	-0.027
CDK5RAP2 (UniProt Q96SN8)	-0.022	0.268 (active)	-0.006	0.01	-0.019	-0.001	-0.044	-0.007	0.003	0.067
BRD4 (UniProt O60885)	-0.011	-0.017	0.023	-0.042	-0.016	-0.006	0.001	0.061	0.006	-0.021
CBX1 (UniProt P83916)	-0.002	0.021	-0.006	-0.023	-0.039	-0.033	-0.024	0.007	-0.003	-0.046
ATP11A (UniProt P98196)	-0.02	0.091	0.122	-0.046	-0.017	-0.019	-0.065	-0.006	-0.074	0.02
